Data taken from PubChem BioAssay (NCI).
The panel holds about 83,000 compounds, 20% with a hit somewhere; the sample as a whole holds those more often.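 The endpoint reported here, percent growth, reads 100 for growth as untreated, 0 for no net growth and -100 for all cells dead.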 Values without a mark were called inactive. Activity calls are given as the source filed them. The calls were made as follows: active = growth percent below 10; inactive = the rest.

How the values were obtained:
Test in all cases: NCI-60 one-dose screen, 48 h (100 = growth as untreated, 0 = no growth, -100 = all killed)
Details in all cases: 10 µM unless noted
SR leukemia = tested on: SR leukemia
RPMI-8226 leukemia = tested on: RPMI-8226 leukemia
OVCAR-8 ovarian = tested on: OVCAR-8 ovarian
OVCAR-5 ovarian = tested on: OVCAR-5 ovarian
OVCAR-4 ovarian = tested on: OVCAR-4 ovarian
SK-OV-3 ovarian = tested on: SK-OV-3 ovarian
IGROV1 ovarian = tested on: IGROV1 ovarian
OVCAR-3 ovarian = tested on: OVCAR-3 ovarian
HS 578T breast = tested on: HS 578T breast
NCI/ADR-RES ovarian = tested on: NCI/ADR-RES ovarian
T-47D breast = tested on: T-47D breast
BT-549 breast = tested on: BT-549 breast
MDA-MB-435 melanoma = tested on: MDA-MB-435 melanoma
SW-620 colon = tested on: SW-620 colon
MCF7 breast = tested on: MCF7 breast
HCT-116 colon = tested on: HCT-116 colon
HCC-2998 colon = tested on: HCC-2998 colon
KM12 colon = tested on: KM12 colon

SMILES	growth (SR leukemia)	growth (RPMI-8226 leukemia)	growth (OVCAR-8 ovarian)	growth (OVCAR-5 ovarian)	growth (OVCAR-4 ovarian)	growth (SK-OV-3 ovarian)	growth (IGROV1 ovarian)	growth (OVCAR-3 ovarian)	growth (HS 578T breast)	growth (NCI/ADR-RES ovarian)	growth (T-47D breast)	growth (BT-549 breast)	growth (MDA-MB-435 melanoma)	growth (SW-620 colon)	growth (MCF7 breast)	growth (HCT-116 colon)	growth (HCC-2998 colon)	growth (KM12 colon)
COC(=O)c1nc(-c2ccc(C)cc2)oc1S(=O)(=O)c1cccc(OC)c1	0.69% (active)	94.2%	93%	92.1%	107%	105%	81.5%	77.8%	110%	103%	90%	70.6%	100%	65.5%	95.6%	61.6%	103%	
O=C(/C=C(/C=C/c1ccc2[nH]ccc2c1)OB(F)F)/C=C/c1ccc2[nH]ccc2c1	2.78% (active)	-31.2% (active)	-29.9% (active)	15.4%	2.28% (active)	13.6%	5.09% (active)	-16.2% (active)	31.4%	14.3%	6.23% (active)	-28.2% (active)	-4.54% (active)	6.41% (active)	12.5%	-79% (active)	-88.3% (active)	-5.34% (active)
COc1ccc(C(=O)N2c3ccccc3Sc3ccccc32)c(OC)c1	22.4%	16.2%	27.9%	47.8%	57.1%	36.9%	52.5%	-28% (active)	14.7%	-0.356% (active)	41.5%	16.9%	-43% (active)	24.8%	19.9%	9.42% (active)	12.8%	14.3%
O=C(CN1C(=O)S/C(=C\C(Cl)=C\c2ccccc2)C1=O)NCCc1ccc(O)cc1	1.71% (active)	0.0656% (active)	14%	77.7%	56.4%	90.1%	-12.9% (active)	-14.4% (active)	36.3%	19.6%	11.4%	22.1%	2.68% (active)	4.78% (active)	20.1%	-78.8% (active)	66.8%	
Nc1ncnc2c1C(c1ccc(Br)cc1)c1sc3c(F)cccc3c1O2 (centres undefined)	85.6%	100%	101%	99.8%	87.4%	102%	81.6%	103%	94.8%	96.1%	74.9%	100%	107%	94.5%	55.9%	95%	120%	
O=C(CSc1nnc(-c2cnccn2)n1-c1ccccc1)c1ccc(Cl)cc1	90.8%	92%	100%	96.9%	105%	108%	106%	98.3%	104%	104%	85.9%	91.6%	106%	106%	94.1%	95.4%	108%	
CC(=O)O[C@H]1CC2CCC3C(CC[C@@]4(C)C3C[C@H]([N+]3(C)CCCCC3)[C@@H]4OC(C)=O)[C@@]2(C)C[C@@H]1N1CCCCC1 (some centres undefined)	99.5%	110%	98.1%	110%	103%	106%	111%	112%	65%	103%	109%	108%	99.5%	106%	111%	101%	111%	108%
CC(=O)Oc1ccc(C)cc1C	102%	102%	110%	102%	105%	106%	114%	111%	109%	108%	97.9%	90.8%	113%	108%	77.7%	98.3%	112%	
Cn1cc(C(=O)c2nc(-c3c[nH]c4ccccc34)no2)c2cc(F)ccc21	11.2%	37.5%	49.3%	68.3%	69.8%	43.3%	32.5%	0.717% (active)	44.8%	36.5%	37.8%	48%	-19.1% (active)	23.2%	19.2%	19.5%	73.9%	
CNc1nnc2n(-c3ccccc3)c(=O)c3cnn(-c4ccccc4)c3n12	65.2%	85.3%	95.7%	99.3%	107%	68.4%	94.8%	104%	97.4%	96.6%	37.1%	74%	98.2%	105%	86.7%	77.7%	112%	87.4%
Cc1cc(=O)n(C(=O)Nc2ccccc2Cl)c2cc(O)ccc12	112%	97.8%	95.5%	102%	107%	95%	104%	106%	98.7%	99.9%	97.1%	94.4%	104%	93.7%	101%	101%	98.5%	
CCCCNC(=O)Oc1ccc(/C(=C(/C)Cc2ccc(OC)cc2)c2ccc(OCCN3CCCC3)cc2)cc1	-54.1% (active)	1.62% (active)	69.6%	86%	68.9%	89.1%	85.5%	56.1%	50.4%	81.5%	32.4%	73.8%	55.8%	72.7%	17.7%	39.3%	64.7%	
NNc1nc(-c2cccnc2)nc2c1sc(=S)n2-c1ccccc1	88.3%	106%	92.8%	102%	100%	79.6%	97.9%	93.1%	112%	102%	62.9%	72.7%	112%	102%	92.5%	76.4%	108%	
CCNCCNc1cc(C2CCCCC2)c(C#N)c2nc3ccccc3n12	-10.4% (active)	-13.9% (active)	26.2%	18.2%	28.3%	28.2%	7.32% (active)	-67.9% (active)	-5.65% (active)	35.5%	-19.4% (active)	-19.7% (active)	-38.6% (active)	7.58% (active)	14.7%	-4.22% (active)	13.6%	
N#Cc1c(-c2ccccc2)[nH]c2ncc(-c3ccccc3)n2c1=O	89.8%	106%	95.6%	109%	96.2%	76.6%	50.7%	86%	88.6%	91.2%	71.9%	89.1%	102%	101%	71.3%	87%	83.3%	
COc1c(B(O)O)cccc1-c1nc2c(F)cc3[nH]ncc3c2c2c1CCCC2	1.26% (active)	-11.7% (active)	15.1%	7.97% (active)	6.02% (active)	18.2%	7.11% (active)	-0.0178% (active)	5.7% (active)	17.7%	8.61% (active)	-46.1% (active)	8.04% (active)	1.12% (active)	-3.83% (active)	2.84% (active)	1.17% (active)	
CC1=C([Se]CC(OC(=O)CC[Se]c2ccccc2)C(=O)NC(C)(C)C)C(=O)c2ccccc2C1=O (centres undefined)	-27.7% (active)	14.8%	-82% (active)	-63.1% (active)	-83.6% (active)	-98.3% (active)	-19.2% (active)	-95.9% (active)	-19.1% (active)	-36.3% (active)	-54.5% (active)	-89% (active)	-61.7% (active)	-76.9% (active)	-54.7% (active)	-61.9% (active)		
C=CCOC(=O)Nc1cccn([C@H](Cc2ccccc2)C(=O)NCCC(C)C)c1=O	64.6%	85.9%	102%	117%	92.7%	103%	106%	119%	103%	93.1%	93.8%	132%	108%	109%	92.8%	109%	105%	
